# Laboratory results: the supplement of paper PMC8728848
# This excerpt belongs to a sample that is enriched for the strongest signals.
# How the values were obtained:
# Assay in all cases: glycan array binding signal (z-score within array); higher = stronger binding
# Settings in all cases: glycan notation: IUPAC condensed, linker removed
# [1] = molecular target: Gal3S(b1-4)Glc
# Summary of the method: (§1)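 From the Consortium for Functional Glycomics database, 3228 arrays were curated, keeping only those whose protein sequence was available. Binding is given as a within-array Z-score averaged across arrays sharing a protein sequence and across linkers. Negative Z-scores can be read as non-binding.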
# [2] = molecular target: Gal3S(b1-4)[Fuc(a1-3)]GlcNAc6S
# Summary of the method: as §1
# [3] = molecular target: GalNAc(b1-3)Gal(a1-4)Gal(b1-4)GlcNAc(b1-3)Gal(b1-4)Glc
# Summary of the method: as §1
# [4] = molecular target: GalNAc(b1-4)Gal(b1-4)Glc
# Summary of the method: as §1
# [5] = molecular target: GlcNAc(b1-2)Man(a1-3)[GlcNAc(b1-2)Man(a1-6)]Man(b1-4)GlcNAc(b1-4)[Fuc(a1-6)]GlcNAc
# Summary of the method: as §1
# [6] = molecular target: GlcNAc(b1-2)[GlcNAc(b1-6)]Man(a1-6)[GlcNAc(b1-2)Man(a1-3)]Man(b1-4)GlcNAc(b1-4)GlcNAc
# Summary of the method: as §1
# [7] = molecular target: GlcNAc(b1-3)Gal(b1-4)GlcNAc(b1-2)[GlcNAc(b1-3)Gal(b1-4)GlcNAc(b1-6)]Man(a1-6)[GlcNAc(b1-3)Gal(b1-4)GlcNAc(b1-2)Man(a1-3)]Man(b1-4)GlcNAc(b1-4)GlcNAc
# Summary of the method: as §1
# [8] = molecular target: GlcNAc(b1-3)Gal(b1-4)GlcNAc(b1-3)Gal(b1-4)GlcNAc(b1-3)GalNAc
# Summary of the method: as §1
# [9] = molecular target: Man(a1-3)[Man(a1-6)]Man(b1-4)GlcNAc(b1-4)GlcNAc
# Summary of the method: as §1
# [10] = molecular target: Man(a1-3)[Man(a1-6)]Man(b1-4)GlcNAc(b1-4)[Fuc(a1-6)]GlcNAc
# Summary of the method: as §1
# [11] = molecular target: Neu5Ac(a2-3)Gal(b1-3)GlcNAc(b1-2)Man
# Summary of the method: as §1
# [12] = molecular target: Neu5Ac(a2-3)Gal(b1-3)GlcNAc(b1-6)GalNAc
# Summary of the method: as §1
# [13] = molecular target: Neu5Ac(a2-3)Gal(b1-3)[Fuc(a1-4)]GlcNAc
# Summary of the method: as §1
# [14] = molecular target: Neu5Ac(a2-3)Gal(b1-3)[Fuc(a1-4)]GlcNAc(b1-3)Gal(b1-3)[Fuc(a1-4)]GlcNAc
# Summary of the method: as §1
# [15] = molecular target: Neu5Ac(a2-3)Gal(b1-4)GlcNAc(b1-2)[Neu5Ac(a2-3)Gal(b1-4)GlcNAc(b1-6)]Man(a1-6)[Neu5Ac(a2-3)Gal(b1-4)GlcNAc(b1-2)Man(a1-3)][GlcNAc(b1-4)]Man(b1-4)GlcNAc(b1-4)GlcNAc
# Summary of the method: as §1
# [16] = molecular target: Neu5Ac(a2-3)Gal(b1-4)GlcNAc(b1-3)Gal(b1-4)GlcNAc(b1-2)Man(a1-3)[Neu5Ac(a2-3)Gal(b1-4)GlcNAc(b1-3)Gal(b1-4)GlcNAc(b1-2)Man(a1-6)]Man(b1-4)GlcNAc(b1-4)GlcNAc
# Summary of the method: as §1
# [17] = molecular target: Neu5Ac(a2-3)Gal(b1-4)[Fuc(a1-3)]GlcNAc(b1-3)GalNAc
# Summary of the method: as §1
# [18] = molecular target: Neu5Ac(a2-3)Gal6S(b1-4)GlcNAc
# Summary of the method: as §1
# [19] = molecular target: Neu5Ac(a2-3)Gal6S(b1-4)[Fuc(a1-3)]GlcNAc
# Summary of the method: as §1
# [20] = molecular target: Neu5Ac(a2-3)[Neu5Ac(a2-6)]GalNAc
# Summary of the method: as §1
# [21] = molecular target: Neu5Ac(a2-6)Gal(b1-4)GlcNAc(b1-2)Man(a1-3)[GlcNAc(b1-4)][Neu5Ac(a2-6)Gal(b1-4)GlcNAc(b1-2)Man(a1-6)]Man(b1-4)GlcNAc(b1-4)GlcNAc
# Summary of the method: as §1
# [22] = molecular target: Neu5Ac(a2-6)Gal(b1-4)GlcNAc(b1-2)Man(a1-3)[Neu5Ac(a2-6)Gal(b1-4)GlcNAc(b1-2)Man(a1-6)]Man(b1-4)GlcNAc(b1-4)GlcNAc
# Summary of the method: as §1
# [23] = molecular target: Neu5Ac(a2-6)Gal(b1-4)GlcNAc(b1-2)Man(a1-6)[Gal(b1-4)GlcNAc(b1-2)Man(a1-3)]Man(b1-4)GlcNAc(b1-4)GlcNAc
# Summary of the method: as §1
# [24] = molecular target: Neu5Ac(a2-6)Gal(b1-4)GlcNAc(b1-2)[Neu5Ac(a2-6)Gal(b1-4)GlcNAc(b1-4)]Man(a1-3)[GlcNAc(b1-4)][Neu5Ac(a2-6)Gal(b1-4)GlcNAc(b1-2)[Neu5Ac(a2-6)Gal(b1-4)GlcNAc(b1-6)]Man(a1-6)]Man(b1-4)GlcNAc(b1-4)GlcNAc
# Summary of the method: as §1
# [25] = molecular target: Neu5Ac(a2-8)Neu5Ac(a2-3)[GalNAc(b1-4)]Gal(b1-4)Glc
# Summary of the method: as §1
# [26] = molecular target: Neu5Ac9Ac(a2-6)Gal(b1-4)GlcNAc
# Summary of the method: as §1
# [27] = molecular target: Neu5Gc(a2-6)Gal(b1-4)GlcNAc
# Summary of the method: as §1
binder,measurement,setting,value
"Arath Fbox (Arabidopsis thaliana), NP_178341.1 (protein) EFTWGRKRRVKSESSPFDSFPEDCISYIISFTNPRDACVAATVSKTFESTVKSDIIWEKFLPADYESLIPPSRVFSSKKELYFSLCNDPVLFDDDKKSVWLEKASGKRCLMLSAMNLSIIWGDNPQYWQWIPIPESRFEKVAKLRDVCWFEIRGRTNTRVLSPRTRYSAYIVFKGVDKCYGFQNVAIEAAVGVVGQEPSRRLICFSEAIRRGRRNVVKPKQREDGWMEIELGEFFNDGGIMDNDEIEMSALETKQLNRKCGLIIQGIEIRPAKILAAAAASFLEQKLISEEDLNSAVDHHHHHH",glycan array binding signal (z-score),[1],1
same,glycan array binding signal (z-score),[2],2.7
same,glycan array binding signal (z-score),[3],-0.087
same,glycan array binding signal (z-score),[4],0.06
same,glycan array binding signal (z-score),[5],0.585
same,glycan array binding signal (z-score),[6],-0.389
same,glycan array binding signal (z-score),[7],0.161
same,glycan array binding signal (z-score),[8],-0.761
same,glycan array binding signal (z-score),[9],-0.721
same,glycan array binding signal (z-score),[10],-0.72
same,glycan array binding signal (z-score),[11],-0.092
same,glycan array binding signal (z-score),[12],-0.024
same,glycan array binding signal (z-score),[13],-0.597
same,glycan array binding signal (z-score),[14],0.221
same,glycan array binding signal (z-score),[15],-0.75
same,glycan array binding signal (z-score),[16],2.64
same,glycan array binding signal (z-score),[17],2.69
same,glycan array binding signal (z-score),[18],-0.45
same,glycan array binding signal (z-score),[19],-0.559
same,glycan array binding signal (z-score),[20],-0.205
same,glycan array binding signal (z-score),[21],-0.647
same,glycan array binding signal (z-score),[22],-0.41
same,glycan array binding signal (z-score),[23],3.21
same,glycan array binding signal (z-score),[24],-0.533
same,glycan array binding signal (z-score),[25],-0.467
same,glycan array binding signal (z-score),[26],-0.681
same,glycan array binding signal (z-score),[27],2.49
